Screens as filed in PubChem BioAssay.
This is a sample that favours compounds with a hit; in the whole collection about 5.2% have one here.
ALR H2O2 inh: blocks human ALR sulfhydryl oxidase activity | P55789 | purified ALR, DTT oxidation, H2O2 HRP-luminol luminescence | inhibition, % (test concentration not listed) | 290,000 compounds, 3.8% hits | AID 485317;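 active means mean replicate inhibition above about 79%, with every replicate also reaching it, limit read from the data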
Target sequence (P55789 whole entry, looked up): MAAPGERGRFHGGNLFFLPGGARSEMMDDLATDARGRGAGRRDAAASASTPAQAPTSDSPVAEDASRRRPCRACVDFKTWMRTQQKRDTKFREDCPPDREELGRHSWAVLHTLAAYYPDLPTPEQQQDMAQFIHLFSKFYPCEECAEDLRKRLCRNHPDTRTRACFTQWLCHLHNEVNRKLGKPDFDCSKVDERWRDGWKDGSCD
CendR NRP1 mod: alters CendR peptide binding to human NRP-1 | O14786 | FAM-RPARPAR peptide binding to NRP-1, fluorescence polarization | inhibition, % at 25 µM | 360,000 compounds, 0.85% hits | AID 602438;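 active means inhibition or corrected inhibition above about 18%, plus a signal ratio from 0.5 to 1.5, limit read from the data, passing the limit was not always enough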
CR mimetic SO: caloric restriction mimetics inhibiting age-related superoxide in yeast | S. cerevisiae aged cells, superoxide DHE fluorescence; active compounds read low | superoxide response (% of plate mean), % at 10 µM | 330,000 compounds, 0.18% hits | AID 2690;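 active means superoxide response under a set limit, about three screen SD below normal, cut at about 65% in these data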;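 further: yeast aged for seven days with compound at 30 °C before DHE staining; 100% = average MFI of all compound-treated wells on the plate with controls excluded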
APOBEC3A inh: human APOBEC3A DNA deaminase inhibition; P31941; recombinant A3A, FAM/TAMRA ssDNA deamination fluorescence; inhibition, % at 20 µM; 330,000 compounds, 0.41% hits; AID 493011;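 active means at least 40% inhibition at 20 µM here, with at most 30% in a related deaminase screen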;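 further: plate controls were A3A with DMSO for no effect and wells lacking A3A enzyme for full effect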
Target sequence (P31941 whole entry, looked up): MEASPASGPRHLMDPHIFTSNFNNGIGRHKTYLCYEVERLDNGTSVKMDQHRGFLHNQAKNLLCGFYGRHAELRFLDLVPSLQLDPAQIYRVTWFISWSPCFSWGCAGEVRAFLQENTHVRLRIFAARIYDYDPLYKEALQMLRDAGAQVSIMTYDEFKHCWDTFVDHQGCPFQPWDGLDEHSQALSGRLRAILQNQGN
M18AAP inhibitor: PfM18AAP enzyme inhibition | AID 1822 | 290,000 compounds, 1.2% hits | inhibition, % at 7.35 µM | recombinant PfM18AAP, H-Glu-NHMec fluorogenic cleavage;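 active means inhibition above the campaign mean inhibition over all tested compounds plus 3 SD, cut at about 28% in these data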;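 further: 0% = plate median of test compound wells and 100% = 2 mM ZnCl2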
A3G deaminase: APOBEC3G (human) deaminase inhibition; Q9HC16; recombinant A3G, ssDNA deamination FAM/TAMRA fluorescence; inhibition, % at 20 µM; 330,000 compounds, 0.28% hits; AID 493012;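 active means inhibition of at least 40% at 20 µM, with no more than 30% in the related APOBEC3A deaminase screen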;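 further: plate controls were DMSO wells with A3G for no effect and wells lacking A3G enzyme for full effect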
Numbers without * were called inactive.

Cc1nnc(NC(=O)CSc2ccc(-c3ccco3)nn2)s1 was read as ALR H2O2 inh 97*, CendR NRP1 mod -14, CR mimetic SO 108, APOBEC3A inh 31, M18AAP inhibitor 5 and A3G deaminase 23.
For Cc1ccsc1C(=O)NCC(c1cccs1)N1CCOCC1 (stereo not drawn) the results were CendR NRP1 mod -6.
For NC(=S)N/N=C/c1c[nH]c2ccc(OCc3ccccc3)cc12 the results were ALR H2O2 inh 99*, CendR NRP1 mod -6, CR mimetic SO 101, APOBEC3A inh -1, M18AAP inhibitor 27 and A3G deaminase -2.
CCOC(=O)c1cc2c(c(-c3cccc(-c4cc5ccccc5o4)c3)n1)[C@@H](CCO)N(S(=O)C(C)(C)C)C2 (stereo partly drawn) was read as CendR NRP1 mod -28.
`N#Cc1c(N2C(=O)Nc3ccccc3N2O)sc2c1CCCC2` gave ALR H2O2 inh 24, CendR NRP1 mod -10, CR mimetic SO 99, APOBEC3A inh 2, M18AAP inhibitor -3 and A3G deaminase -1.
Screening CC(=O)NC1CCC(OC(=O)Nc2ccccc2)CC1 (stereo not drawn) returned CendR NRP1 mod 10.
Screening COc1ccc(/C=N/NC(=O)c2nonc2C)cc1 returned ALR H2O2 inh -19, CendR NRP1 mod -2, CR mimetic SO 115, APOBEC3A inh -21, M18AAP inhibitor 0 and A3G deaminase -7.
`Cc1ccc(CNC(=O)c2ccc(N3CCC4(CC3)CC(c3cccc(Br)c3)=NO4)c(NC(=O)c3ccccc3)c2)cc1` gave CendR NRP1 mod -2, CR mimetic SO 105, APOBEC3A inh 4 and A3G deaminase -6.
O=C(O)c1cc(-c2ccc(Cl)s2)nc2ccccc12 was read as ALR H2O2 inh 93*, CendR NRP1 mod -1, CR mimetic SO 110, APOBEC3A inh -1, M18AAP inhibitor 0 and A3G deaminase -3.
Screening Cc1nc2c3ccccc3nc(NNC(=O)CCC(=O)NCCN3CCN(c4ccccc4F)CC3)n2n1 returned ALR H2O2 inh 8, CendR NRP1 mod 12, CR mimetic SO 131, APOBEC3A inh -4, M18AAP inhibitor 13 and A3G deaminase -9.
Screening O=c1/c(=C\c2cccn2-c2ccccc2)sc2nc3ccccc3n12 returned CendR NRP1 mod -16 and M18AAP inhibitor 2.
O=C(O)c1cccc2c1-c1ccccc1/C2=N\Nc1ccccc1 was read as ALR H2O2 inh 99*, CendR NRP1 mod -17, CR mimetic SO 116, APOBEC3A inh 2, M18AAP inhibitor 8 and A3G deaminase -1.
CCCCNC(=O)c1onc(CCl)c1C(=O)OC was read as ALR H2O2 inh 97*, CendR NRP1 mod 19, APOBEC3A inh 6, M18AAP inhibitor 3 and A3G deaminase -5.
COc1ccc(NC2CCCN(Cc3cccc4cnccc34)C2)cc1OC (stereo not drawn) was read as ALR H2O2 inh 95*, CendR NRP1 mod -1, CR mimetic SO 109, APOBEC3A inh -1, M18AAP inhibitor 14 and A3G deaminase 0.
Screening Nc1nc(C(=O)N2CCOCC2)nn1C(=O)c1ccc(Cl)cc1 returned ALR H2O2 inh 86*, CendR NRP1 mod -8, CR mimetic SO 99, APOBEC3A inh 0, M18AAP inhibitor -15 and A3G deaminase -2.
CCN(C(=O)COC(=O)c1ccc2[nH]c(C)c(C)c2c1)c1c(N)n(Cc2ccccc2)c(=O)[nH]c1=O was read as CendR NRP1 mod -42.
Screening CCOc1ccc2[nH]c(O)c(NC(C)=O)c2c1 returned ALR H2O2 inh -13, CendR NRP1 mod 28*, CR mimetic SO 89, APOBEC3A inh 1, M18AAP inhibitor -12 and A3G deaminase 12.
Screening COc1ccc(Cc2nnc(SCC(=O)Nc3ncc(C)s3)o2)cc1 returned ALR H2O2 inh -5, CendR NRP1 mod -3, CR mimetic SO 92, APOBEC3A inh -3, M18AAP inhibitor 21 and A3G deaminase -5.
`CCN(CCCNS(=O)(=O)c1ccc2c(c1)CCN2C(C)=O)c1cccc(C)c1` gave ALR H2O2 inh 97*, CendR NRP1 mod -8, CR mimetic SO 94, APOBEC3A inh -3, M18AAP inhibitor -9 and A3G deaminase -3.
